Assay results published in PubChem BioAssay (NCI).
This is part of a sample that, as a whole, favours compounds with a hit. Of some 79,000 tested, about 15% had one in any assay. Unmarked numbers belong to inactive results. The source made the active and inactive calls. No stated cut-off is given here; in the data, active means growth inhibition above about 70%; inactive means the rest.

Tests used:
[1] = NCI Yeast Anticancer Drug Screen. Data for the rad50 strain (AID 155);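 further: 0% = growth of vehicle-only cultures of the same strain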; conditions: S. cerevisiae rad50 strain growth inhibition, hits give high values
Method in brief: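 Growth of the mutant yeast was measured after compound exposure and referenced to vehicle-treated cultures.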

[2] = NCI Yeast Anticancer Drug Screen. Data for the mec2-1 strain (AID 157); conditions: S. cerevisiae mec2-1 strain, hits give high values
Method in brief: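 Growth inhibition is read against vehicle-treated controls after compound exposure of the mec2-1 yeast strain, which is defective in DNA damage repair or cell cycle control.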

[3] = NCI Yeast Anticancer Drug Screen. Data for the sgs1 mgt1 strain (AID 161);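 further: 0% = growth of cultures given vehicle only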; conditions: S. cerevisiae sgs1 mgt1 strain, hits give high values
Method in brief: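 Compounds are added to genetically altered yeast, and growth is compared with cultures given vehicle alone to give percent inhibition.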

[4] = NCI Yeast Anticancer Drug Screen. Data for the cln2 rad14 strain (AID 165);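 further: 0% = growth equal to vehicle treated cultures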; conditions: S. cerevisiae cln2 rad14 strain, hits give high values
Method in brief: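 Growth inhibition, relative to vehicle-treated controls, is the read-out. The test organism is a yeast strain with defined genetic alterations, cln2 rad14.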

[5] = NCI Yeast Anticancer Drug Screen. Data for the bub3 strain (AID 167); conditions: S. cerevisiae bub3 mutant strain, hits give high values
Method in brief: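 Whole-cell yeast assay. The mutant strain was incubated with compounds, and growth inhibition was determined by comparison with vehicle-treated cells.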

[6] = NCI Yeast Anticancer Drug Screen. Data for the mlh1 rad18 strain (AID 175); conditions: S. cerevisiae mlh1 rad18 strain growth inhibition, hits give high values
Method in brief: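 Cells of a genetically altered yeast strain, deficient in DNA damage repair, were treated with compound. Their growth was then compared with that of vehicle-treated cultures to give inhibition.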

[7] = at 5.0 µM (retest, dose inferred, filed as 0.5)
[8] = at 50.0 µM (retest, dose inferred, filed as 5.0)

| SMILES | growth inhibition [1, 7] | growth inhibition [1, 8] | growth inhibition ([1]; at 50.0 µM) | growth inhibition [2, 7] | growth inhibition [2, 8] | growth inhibition ([2]; at 50.0 µM) | growth inhibition [3, 7] | growth inhibition [3, 8] | growth inhibition ([3]; at 50.0 µM) | growth inhibition [4, 7] | growth inhibition [4, 8] | growth inhibition ([4]; at 50.0 µM) | growth inhibition [5, 7] | growth inhibition [5, 8] | growth inhibition ([5]; at 50.0 µM) | growth inhibition [6, 7] | growth inhibition [6, 8] | growth inhibition ([6]; at 50.0 µM) |
| --- | --- | --- | --- | --- | --- | --- | --- | --- | --- | --- | --- | --- | --- | --- | --- | --- | --- | --- |
| C=C1CC(C)(COc2ccc3c(C)c(Cl)c(=O)oc3c2)OC1=O (configuration not stated) | 23% | 95% (active) | 80% (active) | 2% | 97% (active) | 68.8% | -2% | 95% (active) | 81% (active) | -15% | 92% (active) | 76.8% (active) | 13% | 94% (active) | 85.8% (active) | 8% | 97% (active) | 58.6% |
| O=[N+]([O-])c1cccc(S(=O)(=O)Cl)c1 | -1% | 10% | -15.3% | 2% | 3% | 14.9% | 1% | 6% | 14.2% | -3% | 0% | 43.9% | -2% | 4% | 59.5% | -1% | 2% | 33.5% |
| O=S(=O)(Nc1ccc2c3c(cccc13)C=C2)c1ccccc1 | -1% | 98% (active) | 64.5% | -4% | 94% (active) | 75.2% (active) | -7% | 97% (active) | 79.8% (active) | -9% | 96% (active) | 61.3% | -1% | 98% (active) | 63.4% | -2% | 97% (active) | 92.3% (active) |
| CC(=O)Nc1c([N+](=O)[O-])cc2c3c(cccc13)C=C2 | 3% | 77% (active) | 24.8% | 1% | 47% | 16.1% | 6% | 56% | 9.8% | 6% | 77% (active) | 74.9% (active) | 3% | 23% | -17.2% | 31% | 94% (active) | 67.8% |
| O=C1OC(CCl)CC12CC(CCl)OC2=O (configuration not stated) | 1% | 2% | 93.7% (active) | -4% | 3% | 89.7% (active) | -1% | 1% | 94% (active) | -1% | 1% | 79.6% (active) | 0% | -3% | 96% (active) | -3% | 0% | 95.9% (active) |
| Oc1cccc2c(Br)ccnc12 | -5% | 100% (active) | 87% (active) | -21% | 99% (active) | 92% (active) | -33% | 99% (active) | 85% (active) | -5% | 99% (active) | 87.8% (active) | -29% | 99% (active) | 87.2% (active) | 15% | 99% (active) | 81.8% (active) |
| COC(=O)c1ccc2c(c1)CC1(C2)Cc2ccccc2C1=O (configuration not stated) | 14% | 88% (active) | 68% | -20% | 92% (active) | 77% (active) | -4% | 84% (active) | 83.5% (active) | -37% | 64% | 57.5% | 6% | 98% (active) | 87.1% (active) | -17% | 94% (active) | 79.5% (active) |
| COC(=O)c1ccc(C)cc1C1CN=NC12Cc1cc(C)ccc1C2=O (configuration not stated) | 10% | 50% | 5.35% | 8% | 44% | 19.6% | 5% | 67% | 68.6% | 6% | 44% | 37.2% | 6% | 73% (active) | 46.1% | 13% | 65% | 65% |
| CC(C)S(=O)(=O)ON1C(=O)c2ccc(N(C)C)cc2C1=O | 14% | 35% | 91.7% (active) | 14% | 33% | 81.8% (active) | 16% | 34% | 61.3% | 24% | 42% | 95.4% (active) | 17% | 48% | 73.4% (active) | 16% | 40% | 97.5% (active) |
| CO/N=C/c1cc(NC(=S)c2ccoc2C)ccc1Cl | 4% | 0% | 93.2% (active) | -16% | -17% | 94.2% (active) | 20% | 6% | 93.7% (active) | -26% | 10% | 92.2% (active) | 9% | 34% | 92.2% (active) | -23% | -14% | 91.2% (active) |
| COc1ccc(C(=O)Cc2ccc(Cl)cc2)cc1OC | -12% | -1% | 6.3% | -7% | -13% | 2.65% | -14% | -17% | 10.5% | 9% | -3% | -4.45% | -1% | -1% | 3.55% | -17% | -22% | 16.6% |
| CCOc1ccnc2c(C)c3c([nH]c4ccccc43)c(C)c12 | 50% | 99% (active) | 99.2% (active) | 23% | 99% (active) | 99.5% (active) | 29% | 52% | 99.2% (active) | 14% | 97% (active) | 99% (active) | 11% | 99% (active) | 99.3% (active) | 16% | 99% (active) | 99.3% (active) |
| O=Nc1c(-c2c[nH]c3ccccc23)[nH]c2ccccc12 | 8% | 60% | 51.1% | 7% | 44% | 24.2% | 13% | 56% | 16% | -8% | 33% | 16.9% | 13% | 84% (active) | 69% | 12% | 53% | 26.1% |
| COc1ccc(C2SC(N)=Nc3c2c(C)nn3C(=O)c2ccccc2O)cc1OC (configuration not stated) | -9% | 74% (active) | 53.3% | -15% | 81% (active) | 35.2% | -8% | 70% (active) | 75.3% (active) | -20% | 24% | -19% | -19% | 31% | 74.3% (active) | 1% | 91% (active) | 65.5% |
| CCCCCC(C)C1=NC(C)(C)CC(C)O1 (configuration not stated) | -153% | -154% | 5.85% | -51% | -57% | -3.85% | -64% | -68% | -0.45% | -62% | -64% | 32.4% | -73% | -81% | -3.2% | -139% | -116% | 12.1% |
| COc1ccc2c(c1OC)OCC2C (configuration not stated) | 3% | 68% | 86.5% (active) | 0% | 38% | 71% (active) | 1% | 56% | 37.6% | -4% | 57% | 57.4% | 2% | 71% (active) | 87.1% (active) | -4% | 67% | 43.2% |
| CC(C)(Cl)C(Cl)CC/C(CBr)=C(\Cl)CCl (configuration not stated) | 28% | 98% (active) | 86.7% (active) | 19% | 98% (active) | 89.9% (active) | 14% | 100% (active) | 91.5% (active) | 26% | 98% (active) | 88.2% (active) | 27% | 100% (active) | 88.2% (active) | 21% | 98% (active) | 1.35% |
| CCCCCCCCN(CCCCCCCC)Cc1ccc(Br)cc1 | 98% (active) | 99% (active) | 99.2% (active) | 96% (active) | 100% (active) | 99.5% (active) | 99% (active) | 99% (active) | 99.5% (active) | 97% (active) | 99% (active) | 99% (active) | 96% (active) | 99% (active) | 99.2% (active) | 97% (active) | 99% (active) | 99.5% (active) |
| C/C(=N/NC(=S)Nc1ccccc1Cl)c1ccccn1 | -1% | 19% | 70.4% (active) | -30% | 11% | 50.1% | -51% | 22% | 81.3% (active) | 3% | 5% | 78.3% (active) | -37% | 17% | 56.2% | -21% | 20% | 77.2% (active) |
